# From PubChem
# An excerpt weighted towards active compounds, which were near 2.4% of everything screened.
# WRN inhibitor: inhibitors of human WRN helicase. Potency, µM (series often up to 114 µM), for inactives: top-dose activity change, negative = inhibition, usual class: inhibitors. WRN helicase unwinding, fluorescent forked duplex, kinetic. 360,000 compounds, 0.46% hits; further: on the % scale 0 is the no-effect control and ±100 the full control effect; nearly all actives have a fitted effect of over 55% in size
# Target sequence (Q14191 whole entry, looked up): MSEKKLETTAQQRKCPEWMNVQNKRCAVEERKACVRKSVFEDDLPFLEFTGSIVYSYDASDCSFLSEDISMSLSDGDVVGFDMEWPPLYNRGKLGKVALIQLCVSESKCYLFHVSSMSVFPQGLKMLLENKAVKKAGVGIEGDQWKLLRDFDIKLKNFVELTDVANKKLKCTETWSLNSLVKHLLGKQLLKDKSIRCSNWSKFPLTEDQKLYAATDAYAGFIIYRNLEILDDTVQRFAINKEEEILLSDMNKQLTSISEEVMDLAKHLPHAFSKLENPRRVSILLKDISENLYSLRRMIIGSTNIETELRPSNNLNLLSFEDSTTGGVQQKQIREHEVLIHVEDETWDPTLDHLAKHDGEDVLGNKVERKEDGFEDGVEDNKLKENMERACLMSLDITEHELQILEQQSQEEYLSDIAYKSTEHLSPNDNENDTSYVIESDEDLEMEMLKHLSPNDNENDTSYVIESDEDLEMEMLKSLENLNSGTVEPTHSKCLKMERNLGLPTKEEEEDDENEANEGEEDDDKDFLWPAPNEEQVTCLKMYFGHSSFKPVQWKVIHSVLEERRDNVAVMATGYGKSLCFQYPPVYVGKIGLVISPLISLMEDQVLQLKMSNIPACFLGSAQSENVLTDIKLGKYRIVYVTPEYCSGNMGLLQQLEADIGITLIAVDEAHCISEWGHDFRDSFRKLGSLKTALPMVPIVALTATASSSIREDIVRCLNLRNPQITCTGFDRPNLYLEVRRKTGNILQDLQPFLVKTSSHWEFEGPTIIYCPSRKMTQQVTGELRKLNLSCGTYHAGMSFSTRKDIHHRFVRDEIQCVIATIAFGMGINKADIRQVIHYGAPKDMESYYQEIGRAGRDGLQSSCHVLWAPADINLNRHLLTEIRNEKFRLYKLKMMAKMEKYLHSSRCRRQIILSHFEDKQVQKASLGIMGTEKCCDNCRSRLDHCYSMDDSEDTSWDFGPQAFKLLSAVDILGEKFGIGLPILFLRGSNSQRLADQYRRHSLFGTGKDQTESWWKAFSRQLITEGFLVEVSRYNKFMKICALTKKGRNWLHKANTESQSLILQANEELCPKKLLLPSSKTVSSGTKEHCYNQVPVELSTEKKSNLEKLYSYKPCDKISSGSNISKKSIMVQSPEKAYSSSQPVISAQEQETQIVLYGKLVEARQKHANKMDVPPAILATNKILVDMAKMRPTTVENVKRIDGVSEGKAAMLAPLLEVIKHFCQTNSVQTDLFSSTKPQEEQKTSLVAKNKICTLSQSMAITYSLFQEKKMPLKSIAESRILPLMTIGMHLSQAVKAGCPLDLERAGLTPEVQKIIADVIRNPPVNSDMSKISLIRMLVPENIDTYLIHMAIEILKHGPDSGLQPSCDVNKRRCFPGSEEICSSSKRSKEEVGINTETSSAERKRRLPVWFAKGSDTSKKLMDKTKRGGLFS
#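 WRN at 20 nM final was preincubated with compound for 15 min at room temperature; reaction started with 100 nM forked duplex oligonucleotide carrying fluorophore and quencher plus 2 mM ATP (final). Unwinding followed kinetically by red fluorescence (ex 525/em 598 nm).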
# POLH inh: inhibitors of human DNA polymerase eta. 390,000 compounds, 1.2% hits. recombinant Pol eta, fluorescent DNA replication assay. Potency, µM (series often up to 114 µM), for the others: at the top dose activity change, negative = inhibition, actives largely listed as inhibitors. Q9Y253; further: on the % scale 0 is the no-effect control and ±100 the full control effect
#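 Fluorescent replication assay: 50 nM final substrate added after a 15 min room-temperature compound preincubation with 10 nM enzyme. Signal taken at 0 min and again at 10 min.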
# Pol kappa inh: inhibitors of human DNA polymerase kappa; Q9UBT6; purified Pol kappa, fluorescent DNA synthesis assay, 10 min; AID 588579; 400,000 compounds, 0.53% hits; Potency, µM (doses to about 107 µM), for the others: at the top dose activity, negative = inhibition, most hits filed as inhibitors; further: on the % scale 0 is the no-effect control and ±100 the full control effect
#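 Pol kappa 10 nM + cpd, 15 min RT; start w/ substrate 50 nM final; fluorescence kinetic read, 0 and 10 min. Neg ctrl: buffer, no enzyme.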
# POLI inh: blocks human DNA polymerase iota activity. Q9UNA4. AID 588590. Pol iota fluorescent replication assay, 10 min. Potency, µM (series often up to 115 µM), for the others: at the top dose activity, negative = inhibition, hits mostly inhibitors. 390,000 compounds, 1% hits
#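 Fluorescent replication assay read twice, at 0 min and 10 min after adding 50 nM (final) substrate. Enzyme (10 nM) and compounds were first incubated 15 min at room temperature; enzyme-free buffer wells were negative controls.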
# FEN1 inhibitor: blocks human flap endonuclease 1; Potency, µM (series often up to 114 µM), without a hit: at the highest dose activity change, negative = inhibition, hits mostly inhibitors; 390,000 compounds, 0.35% hits; P39748; Recombinant FEN1 flap cleavage, fluorescence, 15 min; further: on the % scale 0 is the no-effect control and ±100 the full control effect; nearly all actives have a fitted effect of over 65% in size
#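 With each library titrated from low to high concentration, compounds met 10 nM FEN1 for 15 min at room temperature before 50 nM substrate was added; readings at 0 and 15 min fed four-parameter Hill curve fits.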
# Pol beta inh: blocks human DNA polymerase beta activity | Potency, µM (doses to about 114 µM), inactives show at the top dose activity change, negative = inhibition, actives largely listed as inhibitors | AID 485314 | 340,000 compounds, 1.3% hits | Pol beta primer extension/strand displacement, fluorescence kinetic | P06746; further: on the % scale 0 is the no-effect control and ±100 the full control effect
#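 Pol beta (10 nM) was preincubated with compound for 15 min at room temperature. The reaction was then started with 50 nM substrate and read immediately and after a further 10 min at room temperature.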
# Starred values were filed as active, the others as inactive; ? = inconclusive; / = no result shown; [ ] = another dose, or the depositor's remark. The call rests on the fitted dose curve; in most records, active means well fitted curve in the direction sought with a large enough effect; inconclusive means small, poorly fitted or top-dose-only effect, or another doubt; inactive means no such curve, though single readings can be large; an effect the other way counts as inactive or inconclusive. Potency means the concentration at half of the fitted maximal effect.
SMILES,WRN inhibitor,POLH inh,Pol kappa inh,POLI inh,FEN1 inhibitor,Pol beta inh
COc1ccccc1CNC(=O)C(C)n1c(=O)cc(-c2ccccc2)c2c(C)nn(C)c21 (configuration not stated),/,-11%,-2%,-3%,-19%,8%
CCOc1ccc(Cl)cc1C(c1c(C)[nH][nH]c1=O)c1c(C)[nH][nH]c1=O,5%,-18%,-3%,?,2%,7%
CC(=O)Nc1ccc(S(=O)(=O)Oc2cccc(/C=C3\SC(N)=NC3=O)c2)cc1,79µM*,-1%,8%,62%,-9%,-7%
COc1cccc2c(=O)c3cccc(N)c3[nH]c12,?,?,-12%,-12%,?,25µM*
Cc1cc(C)cc(NC(=O)Cn2c(=O)oc3cc(S(=O)(=O)N4CCCC4)ccc32)c1,/,/,1%,-29%,-4%,?
Cc1ccc(OCC(=O)Nc2ccc(NC(=O)c3ccco3)cc2)c(C)c1,-5%,?,-6%,?,-2%,28µM*
O=Cc1cccn1-c1cccc([N+](=O)[O-])c1,2%,7%,-2%,13%,-5%,?
O=C(O)CCC/C=C\C[C@@H]1[C@@H](/C=C/[C@H](O)C2Cc3ccccc3C2)[C@@H](F)C[C@@H]1O,/,/,-1%[60.1 µM],/,/,/
CCOc1ccc2nc(NC3=NCN(Cc4ccco4)CN3)nc(C)c2c1,/,/,/,/,/,13%
O=C(O)c1cc(=O)c2c3nc4ccccc4oc-3cc(=O)c2[nH]1,/,/,10µM*,?,?,/
O=C(O)/C=C/C(=O)Nc1ccc(Cl)c(C(=O)O)c1,-2%,45µM*,-30%,?,4%,?
CCC(=O)N/N=C/c1ccc(-c2ccc([N+](=O)[O-])cc2)o1,4%,-8%,-8%,-6%,-14%,?
CCc1c(O)cc(=O)n(-c2ccccc2)c1-c1ccccc1,?,32µM*,-16%,?,?,22µM*
Cc1cccc(-n2c(C)cc(/C=C3\C(=N)N4N=C(CC(C)C)SC4=NC3=O)c2C)c1,5%,-17%,-6%,-6%,-7%,3%
N#C/C(=C\c1ccc(-c2ccccc2C(=O)O)o1)c1nc2ccccc2[nH]1,56µM*,?,-23%,36%,?,-21%
Cc1ccc2c(c1C)NC(C(=O)O)C1CC=CC21 (configuration not stated),40µM*,3.5µM*,3.2µM*,?,56µM*,2.5µM*
O=c1cc(CSc2nnc(COc3ccccc3Cl)o2)nc2sccn12,-2%,11%,-1%,-8%,-1%,35µM*
O=c1oc2ccccc2c2c1C1O[C@](c3ccsc3)(Cc3ccccc31)O2,/,/,/,/,/,11µM*
Cc1cc(=O)oc2cc(OCc3ccc(C(=O)N4CCN(c5ccccc5)CC4)cc3)ccc12,-11%,3%,-2%,121%,-3%,11µM*
COc1cc(/C=C2/SC(=S)N(CCC(=O)Nc3ccc(C(=O)O)cc3)C2=O)cc(OC)c1OC,4%[11.6 µM],56µM*,-21%,-10%,-17%,4%
O=C(CN1CCOCC1)NCc1ccc(F)cc1,3%,-9%,-1%,6%,-3%,14%
COc1ccc(S(=O)(=O)N(CC(=O)NCc2ccco2)c2ccccc2OC)cc1,-7%[11.6 µM],?,?,50µM*,-8%,?
Cc1cccc(Nc2sc(C(=O)c3cc4cc(Cl)ccc4o3)c(N)c2C#N)c1,8%,?,-10%,-4%,7%,10µM*
COc1ccc(C(O)c2nc(-c3cccc(NC(C)=O)c3)cs2)cc1 (configuration not stated),3%,/,/,/,/,/
COc1ccc([C@H]2CC(=O)c3c(O)cc(O)cc3O2)cc1O,-4%,-21%,0%,44%,-4%,-20%
SMILES,WRN inhibitor,POLH inh,Pol kappa inh,POLI inh,FEN1 inhibitor,Pol beta inh
Cc1ccccc1-c1nc2scc(CCNS(=O)(=O)c3ccccc3)n2n1,/,-6%,-15%[60.1 µM],-8%,-17%,-29%
COc1cccc(Nc2sc(C(=O)c3ccc(F)cc3)c(N)c2C(=O)NCc2ccc(C)cc2)c1,/,6%,-6%[60.1 µM],18%,-6%,-11%
O=C(COC(=O)CCCc1nc2ccccc2s1)Nc1ncc(Cl)cc1Cl,-14%,?,0%,96%,-2%,40µM*
CCOC(=O)C1Nc2ccc(C(=O)O)cc2C2C=CCC12 (configuration not stated),28µM*,2.8µM*,10µM*,?,20µM*,16µM*
CC(C)(O)C(O)COc1c2ccoc2cc2oc(=O)ccc12 (configuration not stated),-1%,?,?,?,3%,22µM*
CCC(=O)Nc1cccc(C(=O)/C=C/c2cc(Br)ccc2OC)c1,-9%[11.6 µM],?,-8%,56µM*,-20%,3%
CC(=O)Oc1cc(O)c2c(=O)c(OC(C)=O)c(-c3ccc(OC(C)=O)c(OC(C)=O)c3)oc2c1,?,2.8µM*,7.1µM*,8.9µM*,2.8µM*,/
COc1cc(OC)c(/C=C/c2cc3c4ccccc4ccc3[n+](C)c2)c(OC)c1,/,/,0%,2%,?,/
O=c1c(-c2cc(O)c(O)c(O)c2)coc2cc(O)c(O)c(O)c12,/,/,0.4µM*,/,/,/
COc1cc(C2CC(=O)Nc3c2c(=O)n(C)c2ncnn32)cc(OC)c1OC (configuration not stated),/,-4%,-7%,50µM*,4%,-12%
O=C(O)CCN1C(=O)/C(=C\c2ccc(-c3nc4ccccc4s3)o2)SC1=S,?,2.5µM*,-24%,-19%,-2%,?
COc1ccc(/C=C/c2cc[n+](C)c3ccccc23)cc1OC,/,/,?,?,45µM*,/
Cc1ccc(NC(=O)C2CCN(S(=O)(=O)c3cccc4nonc34)CC2)cc1C,/,13%,-5%[60.1 µM],-20%,-3%,-11%
O=C(Nc1ccccc1C(=O)O)c1ccccc1,-9%,-18%,-13%,?,7%,32µM*
Cc1nnc(SCC(=O)Nc2sccc2C#N)n1Cc1ccccc1,-26%,-63%,?,20µM*,1%,35µM*
Cc1cc(Cl)ccc1OCC(=O)N1CCC(c2nc3ccccc3s2)CC1,/,-28%,-2%,20%,5%,?
COc1ccc(/C(C)=N/Nc2cccc(C(=O)O)c2)cc1OC,-8%,?,-18%,56%,0%,-24%
